The whole screen tested about 190,000 compounds, of which about 1,300 (0.68%) were called active. Rule as the data show it: active = inhibition above about 50%; inactive = the rest. This excerpt belongs to a sample that is enriched for actives.

In general, inhibition refers to the drop in the measured response relative to a control, in per cent.

Chain of Mannose-6-phosphate isomerase (Homo sapiens) (P34949 whole entry, looked up): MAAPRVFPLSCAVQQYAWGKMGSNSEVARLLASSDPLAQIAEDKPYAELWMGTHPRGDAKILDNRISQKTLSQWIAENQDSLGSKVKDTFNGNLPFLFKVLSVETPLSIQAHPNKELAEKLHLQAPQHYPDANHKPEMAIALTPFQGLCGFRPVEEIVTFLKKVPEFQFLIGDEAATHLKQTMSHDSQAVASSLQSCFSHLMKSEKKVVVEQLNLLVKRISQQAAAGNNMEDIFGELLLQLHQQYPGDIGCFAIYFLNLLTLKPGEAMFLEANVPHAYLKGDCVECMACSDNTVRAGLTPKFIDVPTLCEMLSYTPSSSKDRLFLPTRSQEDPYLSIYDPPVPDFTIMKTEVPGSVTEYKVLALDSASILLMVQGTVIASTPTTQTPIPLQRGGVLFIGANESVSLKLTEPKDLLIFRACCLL

The test addresses Mannose-6-phosphate isomerase (Homo sapiens) (UniProt P34949). The test can be described thus: human PMI inhibitors, high substrate, primary screen, biochemical, fluorescence intensity, high mannose 6-phosphate (AID 1220). As to conditions: recombinant PMI enzyme, coupled fluorescence intensity; at 20 µM; active compounds read high.
Take `OCCNCC(O)Cn1ccc2ccccc21` (stereo unspecified): the inhibition was 12% (inactive).
Then `O=C(Nc1ccc(N2CCOCC2)c2nonc12)C1CCCC1`, with 44.8% (inactive); and `COc1ccc(OCCNc2cc(N3CCOCC3)ccc2[N+](=O)[O-])cc1`, with 5.4% (inactive); and `N#Cc1c(N2CCCCC2)nc(N)c2c(N)nc3c(c12)CC(c1ccccc1)O3` (stereo unspecified), with 56.5% (active).
Regarding `O=C(CN1CC(=O)Oc2ccccc21)OCC(=O)c1ccccc1`, the inhibition is 11.2% (inactive).
Then `CCOC(=O)c1sc(-c2ccc(OC)cc2)cc1NC(C)=O`, with -4.9% (inactive); and `CCN(CC)S(=O)(=O)c1cc(-c2nnc(-c3ccc(Br)cc3)o2)ccc1Cl`, with 3.4% (inactive); and `CCOc1cc(NC(=S)NCc2ccco2)c(OCC)cc1NC(C)=O`, with 7.1% (inactive).
Next, `CCOC(=O)c1cnc2c(C#N)c(C)nn2c1-c1ccccc1`: 3.5% (inactive); `CC1(C)Cc2c(ccc3ccccc23)C2=C(C(=O)N3CCCC3)C(=O)C(=O)N21`: 56% (active); `Cc1ccc2c(c1)nnn2C1CCN(S(=O)(=O)c2ccc(C(=O)N3CC(C)CC(C)C3)cc2)CC1` (stereo unspecified): 10.4% (inactive).
Then `CC(=O)c1ccc(N(C)C)c2c(N(C)C)cccc12`, with 38.5% (inactive); and `CC(=O)N1CCC(N(CCN2CCOCC2)C(=S)Nc2cccc(C)c2)CC1`, with -11.5% (inactive); and `Cc1[nH][nH]c(=O)c1C(c1c(C)[nH][nH]c1=O)c1cn(Cc2cccc3ccccc23)c2ccccc12`, with 56% (active).
In the case of `CCC1(C)COC2(OC1)C(=O)Nc1ccccc12` (stereo unspecified), the inhibition was 8.2% (inactive).
Then `CCN1C(=O)c2cccc3c(NS(=O)(=O)c4ccc(NC(C)=O)cc4)ccc1c23`, with 55.9% (active).
Next, `CCOC(=O)Cc1csc(NC(=O)CSc2nnc(-n3nc(C)cc3C)c3ccccc23)n1`: 6.3% (inactive); `COc1ccc(Cc2n[nH]c(=S)n2C)cc1Br`: 0.8% (inactive).
Then `O=C(c1nc2ncccn2n1)N1CCN(c2ccc(F)cc2)CC1`, with 15% (inactive); and `Cc1ccc(N=Cc2sc(O)c3ccccc23)c(C)c1`, with 2.2% (inactive).
On to `COc1ccc(/C=N/Nc2cc(N3CCCC3)nc(N3CCCC3)n2)cc1`, for which the inhibition was 49% (inactive).
As for `COc1ccc(N2C(=O)CC(Sc3nc4c(cc3C#N)CCC4)C2=O)cc1` (stereo unspecified), the inhibition is 57.1% (active).
`COc1ccc(/C=C/C(=O)NC(=S)N2CCN(C)CC2)cc1`: the inhibition is -10.4% (inactive).
Next, `COCc1cc(C)nc2sc(C(=O)NCCO)c(-n3cccc3)c12`: -8.1% (inactive); `Cc1c(O)ccc(NS(=O)(=O)c2ccccc2)c1C`: 5% (inactive); `Cc1cc(C)c(S(=O)(=O)c2ccccc2)c(Cl)n1`: 5.7% (inactive).

These data come from PubChem BioAssay AID1220 (Sanford-Burnham Center for Chemical Genomics, 2008).
